Consider 14 compounds from PubChem BioAssay.

Several values for one entry are separate records, joined by “and”; a condition that tells them apart may be missing. Equal entries are not always repeated. Activity calls are given as the source filed them.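 Rule for the calls, unless noted: active = compounds killing one labelled cell type while sparing the other, by normalised counts and ratio limits, not self-fluorescent; inactive = the rest.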

Experiment [1] is described as follows: stimulators of insulin release from INS-1E, primary screen, cell-based, 5 mM glucose, NPC library (AID 1117329;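 active = compound raises insulin release from rat beta cells at 5 mM glucose, no numeric limit stated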). The following applies: rat INS-1E insulin secretion, at 10 µM, stronger effect = higher value.
A short description of experiment [2]: growth inhibition of GSK3B-pretreated HCT116 cells – cell-based, CellTiter-Glo, 0.2 to 20 µM (AID 1117336;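 active = compounds lowering colon cancer cell viability after pretreatment blocking the GSK3B kinase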). The following applies: HCT116 viability after GSK3B inhibitor, at 20 µM, stronger effect = higher value. (In general: ATP-based viability assays read luminescence as a measure of living cells.)
A short description of experiment [3]: inhibition of endothelial tube formation, primary screen, imaging, VEGF stimulated, CD31 staining, tube area, NPC library (AID 1117340;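 active = compound that reduces growth-factor-driven endothelial tube area in a mixed cell culture, no cutoff stated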). The following applies: VEGF-stimulated ADSC/ECFC co-culture, at 10 µM, stronger effect = higher value.
Experiment [4] can be described thus: glucagon-like peptide 1 release enhancers, primary assay, NCI-H716 cell line, NPC library (AID 1117341;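 active = compound raises GLP1 secretion from the human gut endocrine cells, with no numeric limit stated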). The following applies: NCI-H716 cells, at 10 µM, stronger effect = higher value.
The nature of experiment [5]: HCT116 colon cancer cell growth inhibition, primary screen, CellTiter-Glo luminescence, NPC library (AID 1117342;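 active = compounds that lower survival of HCT116 colon cancer cells in the luminescence readout, no numeric limit stated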). The following applies: at 20 µM (top of the series).
Experiment [6] in a line: CellTiter-Glo luminescent readout of SW480 viability loss, NPC library primary (AID 1117343;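 active = compounds that lower viability of the colon cancer cells in the luminescence readout, with no numeric limit stated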). The following applies: CellTiter-Glo luminescence; at 20 µM (top of the series).
The nature of experiment [7]: decreased DLD-1 cellular survival, CellTiter-Glo luminescent readout, NPC compound collection, primary HTS (AID 1117346;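 active = compounds that lower survival of DLD-1 colon cancer cells in the luminescence readout, no cutoff given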). The following applies: DLD-1 viability, CellTiter-Glo luminescence; at 20 µM (top of the series).
Experiment [8] deals with 6-phosphogluconate dehydrogenase, decarboxylating (Homo sapiens) (UniProt P52209). The experiment in a line: 6PGD enzyme inhibitors, primary screen, biochemical, human, recombinant enzyme, NADPH absorbance (AID 1159550;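 active = at least 20% inhibition of 6-phosphogluconate dehydrogenase activity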). The following applies: recombinant 6PGD, NADPH absorbance 341 nm; at 10 µM; stronger effect = higher value.
Chain of 6-phosphogluconate dehydrogenase, decarboxylating (Homo sapiens) (P52209 whole entry, looked up): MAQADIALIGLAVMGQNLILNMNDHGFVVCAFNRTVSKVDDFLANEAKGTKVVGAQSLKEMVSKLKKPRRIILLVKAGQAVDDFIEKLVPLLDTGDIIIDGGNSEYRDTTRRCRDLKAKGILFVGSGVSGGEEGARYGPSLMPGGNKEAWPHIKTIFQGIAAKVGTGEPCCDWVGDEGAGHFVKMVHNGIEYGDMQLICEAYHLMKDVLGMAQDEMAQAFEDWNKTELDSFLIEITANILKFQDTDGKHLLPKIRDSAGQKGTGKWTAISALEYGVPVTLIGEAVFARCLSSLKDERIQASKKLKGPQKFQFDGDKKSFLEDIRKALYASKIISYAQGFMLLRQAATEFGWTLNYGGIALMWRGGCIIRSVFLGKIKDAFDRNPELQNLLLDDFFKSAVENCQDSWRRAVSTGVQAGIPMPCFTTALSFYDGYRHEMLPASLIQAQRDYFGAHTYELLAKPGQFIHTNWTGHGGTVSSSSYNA
Experiment [9] in a line: differential killing of epithelial or mesenchymal cells, primary screen, imaging, PC-3E GFP, TEM4-18 mCherry, co-culture (AID 1345086).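 For all read-outs here: cells exposed to compound for 72 h before imaging.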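 For red/green cell ratio (normalised): normalised mesenchymal count divided by normalised epithelial count so high means epithelial killing.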 The following applies: imaging cell counts, at 1 µM; for red/green cell ratio (normalised): actives lie on both sides, counts scaled to control wells, 1 = unselective.
The mark [10] stands for this setting: measured here: epithelial PC-3E GFP cell survival.
The mark [11] stands for this setting: measured here: mesenchymal TEM4-18 mCherry cell survival.

`Cc1c(Cl)cccc1Nc1ccccc1C(=O)O`: in [1], the insulin secretion stimulation is 2.1% (inactive). Moreover, the viability decrease in experiment [2] was -14.5% (inactive). Further, the tube area decrease in experiment [3] was -8.8% (inactive). Besides, the GLP1 secretion stimulation in experiment [4] is 3.6% (inactive). For the same compound, in experiment [5], the inhibition of viability is 35.6% (inactive). Also, the viability decrease (inhibition) is 68.1% (active) in experiment [6] and 93.6% (active) in experiment [7]. For the same compound, in experiment [8], the inhibition is -12.8% (inactive). In addition, in experiment [9], the red/green cell ratio (normalised) was 0.86 (inactive). For the same compound, the normalised cell number in experiment [9] (setting [10]) stood at 1.08; in [9] (setting [11]) it was 0.93.
In the case of `O=C(O)c1ccccc1O`, the insulin secretion stimulation in [1] is -0.3% (inactive). Besides, in [2], the viability decrease was 7.5% (inactive). Moreover, the tube area decrease in experiment [3] was 5.9% (inactive). In addition, in [4], the GLP1 secretion stimulation is 6% (inactive). The inhibition of viability in experiment [5] is 10.8% (inactive). Further, the viability decrease (inhibition) in experiment [6] was -3.3% (inactive); in experiment [7], -1.7% (inactive). Moreover, in [8], the inhibition is 1.06% (inactive). The red/green cell ratio (normalised) in experiment [9] was 1.29 (inactive). Further, the normalised cell number in experiment [9] (setting [10]) stood at 0.92; in experiment [9] (setting [11]) it was 1.19.
As for `N[C@@H](CCC(=O)N[C@@H](CS)C(=O)NCC(=O)O)C(=O)O`, in experiment [1], the insulin secretion stimulation was -0.3% (inactive). For the same compound, the viability decrease in experiment [2] is -46.1% (inactive). Besides, the tube area decrease in [3] was 16.9% (inactive). Moreover, in experiment [4], the GLP1 secretion stimulation was -3.8% (inactive). The inhibition of viability in [5] is 5.53% (inactive). The viability decrease (inhibition) in [6] was 8.1% (inactive); in experiment [7], -4.3% (inactive). Also, in experiment [8], the inhibition was 0.532% (inactive). Further, the red/green cell ratio (normalised) in experiment [9] was 1.12 (inactive). The normalised cell number in experiment [9] (setting [10]) stood at 0.76; in [9] (setting [11]), 0.85.
For `Cc1cc(=O)[nH]c(=S)[nH]1`, the insulin secretion stimulation in experiment [1] is -0.5% (inactive). In [2], the viability decrease was 0.65% (inactive). Besides, the tube area decrease in experiment [3] is -25.4% (inactive). The GLP1 secretion stimulation in experiment [4] is 1.6% (inactive). Also, in experiment [5], the inhibition of viability is -2.3% (inactive). In addition, the figures for the viability decrease (inhibition) in experiment [6] and in experiment [7] were 11.6% (inactive) and 0.15% (inactive), respectively. In addition, the inhibition in [8] is -2.01% (inactive). Further, in experiment [9], the red/green cell ratio (normalised) was 0.93 (inactive). The normalised cell number amounted to 0.99 in experiment [9] (setting [10]) and 0.92 in experiment [9] (setting [11]).
In the case of `O=C(O)c1ccccc1C(=O)Nc1ccc(S(=O)(=O)Nc2nccs2)cc1`, the insulin secretion stimulation in experiment [1] was -2.1% (inactive). For the same compound, the viability decrease in experiment [2] was -13.1% (inactive). Moreover, the tube area decrease in experiment [3] is 3.3% (inactive). Besides, the GLP1 secretion stimulation in [4] is 1.4% (inactive). Also, the inhibition of viability in experiment [5] is -16.3% (inactive). The viability decrease (inhibition) was 20.3% (inactive) in [6] and -5.15% (inactive) in [7]. In experiment [8], the inhibition was 5.34% (inactive). The red/green cell ratio (normalised) in experiment [9] is 1 (inactive). Also, the normalised cell number in experiment [9] (setting [10]) came to 1.18; in [9] (setting [11]), 1.17.
For `Nc1ccc(N=Nc2ccccc2)c(N)n1`, the insulin secretion stimulation in experiment [1] is 0.5% (inactive). Also, in experiment [2], the viability decrease is 43.4% (inactive). The tube area decrease in experiment [3] was 36.8% (inactive). Also, in experiment [4], the GLP1 secretion stimulation was -4.7% (inactive). In addition, in [5], the inhibition of viability was 29% (inactive). Further, the results for the viability decrease (inhibition) in experiment [6] and in experiment [7] were 31.9% (inactive) and 16% (inactive), respectively. For the same compound, in [8], the inhibition was 3.23% (inactive). Also, the red/green cell ratio (normalised) in experiment [9] is 0.86 (inactive). Also, the results for the normalised cell number in [9] (setting [10]) and in experiment [9] (setting [11]) were 1.07 and 0.92, respectively.
For the compound `Cc1cc(C)nc(NS(=O)(=O)c2ccc(N)cc2)n1`, the insulin secretion stimulation in experiment [1] is 0.4% (inactive). Further, in experiment [2], the viability decrease is -0.3% (inactive). For the same compound, in experiment [3], the tube area decrease is -24.8% (inactive). The GLP1 secretion stimulation in experiment [4] is 1.6% (inactive). In addition, the inhibition of viability in experiment [5] was -12.6% (inactive). Moreover, the viability decrease (inhibition) in [6] is 35.5% (inactive); in [7] it was 6.75% (inactive). The inhibition in experiment [8] was 1.62% (inactive). For the same compound, in experiment [9], the red/green cell ratio (normalised) is 1.29 (inactive). Besides, the figures for the normalised cell number in experiment [9] (setting [10]) and in experiment [9] (setting [11]) were 1.02 and 1.31, respectively.
`CNC1(C)C2CCC(C2)C1(C)C` (centres undefined): the insulin secretion stimulation in experiment [1] was 3.5% (inactive). Further, in experiment [2], the viability decrease is -6% (inactive). For the same compound, the tube area decrease in experiment [3] was -1.8% (inactive). Moreover, the GLP1 secretion stimulation in experiment [4] was 4.9% (inactive). In addition, the inhibition of viability in [5] was 15.7% (inactive). Further, the viability decrease (inhibition) in experiment [6] was 8.7% (inactive); in experiment [7], 1.8% (inactive). Besides, in experiment [8], the inhibition is -9.67% (inactive). Moreover, in [9], the red/green cell ratio (normalised) is 0.89 (inactive). Also, the normalised cell number in experiment [9] (setting [10]) was found to be 1.09; in experiment [9] (setting [11]), 0.97.
`COCCc1ccc(OCC(O)CNC(C)C)cc1` (centres undefined): the insulin secretion stimulation in [1] was 5.6% (inactive). Moreover, in experiment [2], the viability decrease is -27.4% (inactive). Besides, the tube area decrease in [3] is -8.1% (inactive). Also, the GLP1 secretion stimulation in experiment [4] was -3.5% (inactive). Further, in [5], the inhibition of viability was 12.1% (inactive). For the same compound, the viability decrease (inhibition) in experiment [6] was 17.2% (inactive); in experiment [7] it was -6.3% (inactive). The inhibition in experiment [8] is -13.3% (inactive). Moreover, in [9], the red/green cell ratio (normalised) was 0.71 (inactive). The normalised cell number in experiment [9] (setting [10]) worked out at 1.33; in [9] (setting [11]), 0.95.
For `Cc1cc(C(C)(C)C)c(O)c(C(C)(C)C)c1`, the insulin secretion stimulation in [1] was -0.6% (inactive). The viability decrease in experiment [2] was -7.15% (inactive). For the same compound, the tube area decrease in experiment [3] is -2.9% (inactive). In addition, in experiment [4], the GLP1 secretion stimulation was 14.2% (inactive). Further, the inhibition of viability in experiment [5] is 10.4% (inactive). Besides, the figures for the viability decrease (inhibition) in [6] and in [7] were 3.9% (inactive) and -5.5% (inactive), respectively. Moreover, in [8], the inhibition was 14.6% (inactive). Besides, in experiment [9], the red/green cell ratio (normalised) was 0.93 (inactive). Further, the results for the normalised cell number in experiment [9] (setting [10]) and in [9] (setting [11]) were 1.01 and 0.94, respectively.
Consider `O=C(O)P(=O)(O)O`, for which the insulin secretion stimulation in experiment [1] is 0.5% (inactive). The viability decrease in [2] is -27.7% (inactive). Further, in [3], the tube area decrease is 0.7% (inactive). For the same compound, in experiment [4], the GLP1 secretion stimulation is -0.4% (inactive). In addition, in experiment [5], the inhibition of viability is -5.05% (inactive). Besides, the viability decrease (inhibition) in experiment [6] is 2.3% (inactive); in experiment [7] it was -16.6% (inactive). In addition, in [8], the inhibition is -6.34% (inactive). For the same compound, the red/green cell ratio (normalised) in experiment [9] is 0.82 (inactive). Further, the normalised cell number amounted to 1.21 in [9] (setting [10]) and 0.99 in experiment [9] (setting [11]).
Regarding `CN(C)C(=O)Oc1cccc([N+](C)(C)C)c1`, the insulin secretion stimulation in experiment [1] was -0.9% (inactive). The viability decrease in [2] is 10% (inactive). For the same compound, the tube area decrease in [3] was -12.9% (active). Besides, the GLP1 secretion stimulation in experiment [4] is 1.3% (inactive). In addition, in [5], the inhibition of viability is 2.9% (inactive). The viability decrease (inhibition) in experiment [6] is -16.1% (inactive); in experiment [7], -5.8% (inactive). The inhibition in experiment [8] is -2.26% (inactive). The red/green cell ratio (normalised) in experiment [9] was 1.18 (inactive). Besides, the normalised cell number in experiment [9] (setting [10]) was 0.88; in [9] (setting [11]), 1.04.
Turning to `CN(C)[C@@H]1C(=O)C(C(N)=O)=C(O)[C@@]2(O)C(=O)C3=C(O)c4c(O)ccc(Cl)c4[C@@H](O)[C@H]3C[C@@H]12`, in experiment [1], the insulin secretion stimulation was 0.9% (inactive). The viability decrease in experiment [2] is -29.7% (inactive). In [3], the tube area decrease is 17.3% (inactive). Also, the GLP1 secretion stimulation in experiment [4] is 10.2% (inactive). In addition, in experiment [5], the inhibition of viability was 57% (active). Moreover, the viability decrease (inhibition) is 107% (active) in [6] and 94.7% (active) in [7]. Besides, in [8], the inhibition is 0.718% (inactive). Further, in [9], the red/green cell ratio (normalised) was 0.96 (inactive) and 1.05 (inactive). For the same compound, the normalised cell number in experiment [9] (setting [10]) was 1.09 and 1.32; in [9] (setting [11]) it was 1.05 and 1.38.
For `Cc1ccc(C(=O)c2ccc(CC(=O)O)n2C)cc1`, the insulin secretion stimulation in experiment [1] was 0.4% (inactive). Also, the viability decrease in experiment [2] was -13.7% (inactive). The tube area decrease in experiment [3] was -2.5% (inactive). In addition, the GLP1 secretion stimulation in experiment [4] is 3.1% (inactive). Moreover, in experiment [5], the inhibition of viability was -3.2% (inactive). Also, the viability decrease (inhibition) in experiment [6] is -14.3% (inactive); in [7], 4.3% (inactive). Moreover, the inhibition in experiment [8] is 9.71% (inactive). In addition, the red/green cell ratio (normalised) in experiment [9] is 0.9 (inactive). In addition, the normalised cell number in experiment [9] (setting [10]) is 1.11; in experiment [9] (setting [11]), 1.

The inhibition is the drop in the measured response relative to a control, in per cent.
